Measurements published in PubChem BioAssay (NCI).
Where “and” joins values, the source holds several entries; their conditions need not be identical. Identical values can stand only once. This is part of a sample that, as a whole, favours compounds with a hit. Of some 83,000 tested, about 20% had one in any assay.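 Growth was measured after 48 h exposure to one concentration of compound in 96-well plates. Values under 10 count as active.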 Calls of active or inactive are those of the source.

Test system: KM12 colon
Assay: NCI-60 one-dose screen, 48 h (100 = growth as untreated, 0 = no growth, -100 = all killed)
Details: 10 µM
Procedure: Growth inhibition of the KM12 human tumor cell line is measured as a screen for anti-cancer activity. Cells are grown in 96 well plates and exposed to the test compound for 48 hours. Compounds are tested at a single concentration, which is 10^-5 M for most compounds. The reported endpoint is percent growth (GI% or GIPRCNT), where numbers from 0 - 100% represent growth inhibition, and numbers from -100% - 0 represent cell death. For example, a value of 40 represents 60% growth inhibition. A value of 0 means no net growth occurred over the course of the experiment. A value of -40 indicates 40% of cells at the beginning of the experiment died by the end of the experiment. A value of -100 means all cells are dead at the end of the experiment.
NCI-60 Human Tumor Cell Lines Screen was performed using the standard one-dose NCI protocol, which is described in more detail at https://dtp.cancer.gov/discovery_development/nci-60/default.htm.
Compounds with GIPRCNT values below 10 were considered active. Activity score was based on GIPRCNT using the following formula: […]
Score is 0 for GIPRCNT values of 100 or above, 50 for GIPRCNT values of 0, and 100 for GIPRCNT values of -100.

| SMILES | growth |
| --- | --- |
| CN(C)CC1(N)C(=O)NC(=O)NC1=O | 101% (inactive) |
| Cc1cc([N+](=O)[O-])c2ccccc2[n+]1[O-] | -40.8% (active) and -59.2% (active) |
| O=[N+]([O-])c1ccc(N(CCO)CCO)c2c1no[n+]2[O-] | -40.1% (active) |
| C[CH2][Hg][S]c1ccccc1C(=O)O | 69.9% (inactive) |
| C/C1=C\[C@H](C)C[C@H](C)OC(=O)C[C@H](c2ccc(O)cc2)NC(=O)[C@@H](Cc2c(Br)[nH]c3ccccc23)N(C)C(=O)[C@H](C)NC(=O)[C@@H](C)C1 | -4.41% (active) |
| COc1cc([C@@H]2c3cc4c(c(O)c3C[C@H]3COC(=O)[C@@H]32)OCO4)cc(OC)c1OC | 0.358% (active) |
| COc1cc2c(c(OC)c1OC)-c1ccc(O)c(=O)cc1[C@@H](NC(C)=O)CC2 | 57.4% (inactive) |
| COc1ccccc1[As]=[As]c1ccccc1OC (stereo not given) | -81.8% (active) |
| [Cl][Sn]([c]1ccccc1)([c]1ccccc1)[c]1ccccc1 | -71.3% (active) |
| NNc1ccccc1 | 64.7% (inactive) |
| O=[N+]([O-])/C=C/c1ccc(Cl)cc1[N+](=O)[O-] | 29.1% (inactive) |
| Oc1c(I)cc(I)cc1I | 110% (inactive) |
| COC(=O)C1C(O)C(C)C(O)C(C)/C=C\C=C(C)C(=O)Nc2c(C)c(OC(C)=O)c3c(c2O)C(=O)C(C)=C2OCOC(=C23)C(C)=CC(C)(O)C(O)C(C)C1O (stereo not given) | 102% (inactive) |
| CCOP(=O)(OCC)C(O)c1ccccc1Cl (stereo not given) | 103% (inactive) |
| CC(=O)Nc1c2sscc-2n(C)c1=O | -100% (active) |
| COc1ccc(/C=C(\C)[N+](=O)[O-])cc1OC | 54.6% (inactive) |
| CC1CCC2(OC1)OC1C(O)C3C4CCC5CC(OC6OC(CO)C(OC7OC(CO)C(O)C(OC8OCC(O)C(O)C8O)C7OC7OC(CO)C(O)C(OC8OC(CO)C(O)C(O)C8O)C7O)C(O)C6O)C(O)CC5(C)C4CCC3(C)C1C2C (stereo not given) | 34.2% (inactive) |
| Cc1cc(C(C)(C)c2ccc(O)c(C)c2)ccc1O | 92.3% (inactive) |
| O=[N+]([O-])c1cc[n+]([O-])c2ccccc12 | -89.5% (active) |
| Cc1cc(C)c(C[N+](C)(C)C)c(C)c1C | 7.87% (active) |

| SMILES | growth |
| --- | --- |
| NC(=O)c1cc([N+](=O)[O-])c(Cl)c([N+](=O)[O-])c1 | 91.6% (inactive) |
| O=[N+]([O-])/C=C/c1ccc([N+](=O)[O-])cc1 | -54.2% (active) and 99.7% (inactive) |
| COc1cc2c(cc1OC)C13CCN4CC5=CCOC6CC(=O)N2C1C6C5CC43 (stereo not given) | 101% (inactive) and 100% (inactive) |
| CCOP(=O)(OCC)/C(C#N)=C/c1ccc(Br)cc1 | 109% (inactive) |
| O=C(CBr)Nc1ccc(Cl)cc1 | 102% (inactive) |
| NC(Cc1ccccc1)c1ccccc1 (stereo not given) | 104% (inactive) and 110% (inactive) |
| COc1cc([N+](=O)[O-])c2ncccc2c1[N+](=O)[O-] | 20.3% (inactive) |
| S=C=NCCc1ccccc1 | 41.9% (inactive) |
| Oc1c(Cl)cc(Cl)c2ccccc12.[Cu+2] | 98.9% (inactive) |
| COc1ccc(/C=C\[N+](=O)[O-])cc1OC | 33.7% (inactive) and 57.2% (inactive) |
| NC(=O)c1cc([N+](=O)[O-])c(Cl)c([N+](=O)[O-])c1Cl | 19.1% (inactive) |
| [Cl][Hg][c]1ccc(Cl)s1 | 91.1% (inactive) |
| Cn1c(O)c(N=O)c(=O)n(C)c1=O | 102% (inactive) and 98.6% (inactive) |
| COc1cc(/C=C\[N+](=O)[O-])ccc1O | 80.2% (inactive) and 77.4% (inactive) |
| COc1cc(/C=C(/C)[N+](=O)[O-])ccc1O | 59.9% (inactive) and 41.9% (inactive) |
| COc1cc(/C=C/[N+](=O)[O-])cc(Br)c1OC | 15.2% (inactive) |
| COC12c3c(C)cc(O)c4c(=O)occ(c34)C(=O)C1C13COC(=O)c4c(O)cc(C)c(c41)C(=O)C2C3OC(C)=O (stereo not given) | 103% (inactive) |
| COc1ccccc1/C=C/[N+](=O)[O-] | 65.9% (inactive) |
| CC(C)c1cc([N+](=O)[O-])cc([N+](=O)[O-])c1O | 88.1% (inactive) |
| COC(C(=O)C(O)C(C)O)C1Cc2cc3cc(OC4CC(OC(C)=O)C(OC5CC(O)C(OC)C(C)O5)C(C)O4)cc(O)c3c(O)c2C(=O)C1OC1CC(OC2CC(OC3CC(C)(O)C(OC(=O)C(C)C)C(C)O3)C(O)C(C)O2)C(O)C(C)O1 (stereo not given) | -10.4% (active) |
